Measured values reported in ChEMBL document CHEMBL3988442, “University of Dundee, Small-Polar-MMV Screening Library” (2021).
Out of some 48,000 compounds screened, about 13,000 (27%) showed an effect of 50% or more. The list shows a part of the results.

System: Wolbachia pipientis
Assay: Anti-Wolbachia Cell-Based Screen
Format: functional
Parameters: scale not given: in the data most compounds retested in dose-response had high values
Settings: 5 µM

SMILES	Percent Effect
O=C(Cn1ccc(=O)[nH]c1=O)Nc1ccccc1F	-14.53%
CC(C)N1CCC(CC(=O)NC(C(=O)O)c2ccc(F)cc2)CC1 (centres undefined)	7.704%
CCCOc1ccccc1C(N)CC(C)C (centres undefined)	-0.2003%
Cc1ccc(-c2nc(C3CCN(C(=O)c4cnn(C)c4)CC3)no2)cn1	103.5%
CCOC(=O)C1CCN(Cc2c(O)ccc3oc4c(c23)CCCC4)CC1	10.57%
COCC1CN(S(C)(=O)=O)Cc2ncn(CC3CC3)c21 (centres undefined)	-3.416%
Cc1cc(Nc2ccccn2)nc(C2CCCN(CCO)C2)n1.O=CO (centres undefined)	136%
COCCN1CCn2c(CN(C)C(C)C)cnc2C1.O=C(O)C(F)(F)F.O=C(O)C(F)(F)F	115.3%
CC(C)(C)c1ncc(C(=O)NCCNS(C)(=O)=O)s1	118.2%
c1cc(-c2nc3c(c(NCCn4ccnn4)n2)CCNCC3)ccn1	-0.7039%
O=C(C1CCOCC1)N1CCO[C@H]2[C@H](Oc3ccccn3)CC[C@@H]21.O=C(O)C(F)(F)F	-40.04%
O=C(c1ccc[nH]1)N1CCC2(CC1)COCCN(c1nccs1)C2	4.422%
Cc1cc(C(=O)Nc2ccc3c(c2)N(C)CCN(C)C3)on1	108.1%
Cc1ncsc1CN1CC(C)(C2CC2)CC1=O (centres undefined)	-4.839%
COC(=O)c1ccc(NC(=O)CCc2ccncc2)c(C)c1	-3.514%
Cc1cc(C(=O)N2C[C@H]3CC[C@@H]2CN(C(=O)c2ccncc2)C3)cs1	-9.465%
CC1N(CC2CC2)C(=O)COC12CCN(C(=O)c1ccncc1)CC2 (centres undefined)	-6.799%
Cc1ccnc(N2CCC(NCCOc3ccccc3)CC2)n1	-3.135%
OCc1c(Cl)ncn1-c1ccccc1	94.93%
Cc1cc2c(c(=O)n1CCC(=O)O)C=CC(C)(C)O2	159.6%
CC(C)c1n[nH]c(C2CN(C(=O)c3cccc4cn[nH]c34)CCO2)n1 (centres undefined)	2.376%
CNc1cccc(C2CCCN(C(=O)c3cnccn3)C2)n1 (centres undefined)	101.6%
CCc1ocnc1C(=O)N1CCN(c2nncc3ccccc23)CC1	-2.931%
CCNC(=O)N1CCC(Cc2cccc(C(N)=O)c2)C1 (centres undefined)	4.026%
N#CCCN1CC(O)CN(C(=O)c2cccc(C(F)(F)F)c2)CC1=O (centres undefined)	98.63%

SMILES	Percent Effect
O=C(NCc1cccnc1)Nc1ccn(CC(F)F)n1	-3.627%
O=C(NCC1CC(=O)N(CCc2ccccc2)C1)c1ccc[nH]1 (centres undefined)	-4.58%
CN(C1CCN(c2ccccn2)CC1)S(=O)(=O)c1cccs1	-12.42%
O=C(c1ccon1)N1CCc2ncnc(NCc3ccccn3)c2CC1	-13.25%
COc1ccccc1OCC(=O)Nc1ncccc1C	-10%
Cn1nccc1CCNC(=O)[C@H]1CNC[C@H](C(=O)N2CCCC2)C1	89.07%
CC(C)CC(NC(=O)c1cccc(F)c1F)C(=O)Nc1cc[nH]n1 (centres undefined)	-2.094%
CCc1nccn1C1CCCN(C(=O)c2ccc3c(c2)OCCO3)C1 (centres undefined)	89.9%
Cc1nc(O)cc(C2CCN(Cc3cccc(F)c3F)C2)n1.O=C(O)CC(O)(CC(=O)O)C(=O)O (centres undefined)	-5.944%
Cc1ccc(CN2C[C@H]3CN(C(=O)c4ccno4)CCN3C2=O)cc1	-7.285%
Cc1noc(C2CCC3(CCN(C(=O)c4ccn(C)n4)CC3)O2)n1 (centres undefined)	89.59%
Cn1c(CCNC(=O)CC[C@@H]2CCCN3CCCC[C@H]23)n[nH]c1=O	-0.3828%
CN(C)c1ncc(C(=O)N2C[C@H]3C[C@H](Oc4ccccc4)C[C@H]3C2)cn1	125.1%
COc1ccc(OC)c(S(=O)(=O)NC(=O)C(C)OC)c1 (centres undefined)	1.842%
CN(C)C1CCN(C(=O)c2cccc(S(=O)(=O)NCC3(C)COC3)c2)C1 (centres undefined)	24.95%
Cc1nccn1CCC1CCN(c2ccncn2)CC1	-24.71%
CN1CCC(c2cccc(NCc3ccncc3)n2)CC1	80.62%
COCc1nnc(-c2cccc(C(=O)N(C)CC(C)(C)C)c2)o1	1.349%
CCn1cc(C(=O)N2C[C@H]3C[C@H](Oc4ccccc4)C[C@H]3C2)cn1	75.19%
COC(=O)c1ccc(CNCc2ccn(C)n2)cc1	138.6%
CCC(=O)Nc1cccc(OCC(=O)N(C)Cc2nccn2CC)c1	-14.09%
CCOCc1nc(-c2cccc(OC)c2OC)n(C2CCN(C)CC2)n1	115.7%
N#Cc1ccc(CNC2CCN(CCc3ccncc3)CC2)cc1	-19.98%
Cc1ccc(CN2CCc3nnc(COCCN(C)C)n3CC2)o1.O=C(O)C(F)(F)F.O=C(O)C(F)(F)F	95.05%
CS(=O)(=O)CCC(=O)NC(Cc1ccccc1)C1CC1 (centres undefined)	2.067%

SMILES	Percent Effect
COc1ccc(CCNC(C)c2ccc3[nH]c(=O)[nH]c3c2)cc1OC (centres undefined)	106.6%
CCN1CCOCC12CCN(c1cnccn1)CC2.O=C(O)C(F)(F)F	94.98%
Cc1cccc(CN2CC3(CCN(C(=O)C4CC4)CC3)OCC2=O)n1	113.2%
CN(Cc1noc2c1CCCC2)C(=O)CN1C(=O)CSc2ccccc21	0.5887%
CC(C)n1cnnc1CNC(=O)CCCOc1ccccc1Cl	-21.75%
Cc1sc2ncc(-c3ccnc(NC4CCN(C)CC4)n3)c(=O)n2c1C	102.6%
Cc1cccc2c1nc(COCC(=O)O)n2-c1ccc(N)nc1	-5.94%
Cc1ccc(S(=O)(=O)N2CCN(CCC#N)CC2)s1	7.923%
O=C(c1cccnc1)C1CCCN(c2nnc(C3CC3)o2)C1 (centres undefined)	-9.968%
COC(=O)c1cc2n(n1)CCCN(C(=O)Cc1c[nH]c3ccccc13)C2	-8.312%
Cc1nn(C)cc1C(=O)N1C[C@H]2CC[C@@H]1CN(S(=O)(=O)N(C)C)C2	7.621%
CCOCCN1CCN(Cc2nnc(C3CC3)o2)CC1CC (centres undefined)	2.687%
CCc1cc(O)nc(C2CCCN2C(=O)c2cc(C)no2)n1 (centres undefined)	-6.64%
c1coc(-c2noc(CN3CC(n4cccn4)C3)n2)c1	-9.344%
Cn1nccc1-c1ncc2c(c1C(=O)O)CCN(Cc1ccccc1)C2.O=C(O)C(F)(F)F.O=C(O)C(F)(F)F.O=C(O)C(F)(F)F	-10.76%
CCn1cc(CN2CCCn3nc(CNS(C)(=O)=O)cc3C2)c(C)n1	-7.534%
Cc1ccc(NCCCNc2nccc(-c3cn(C)nc3C)n2)nc1	4.133%
CCC(CNC1CCN(C(=O)N(C)C)CC1)Oc1ccccc1C (centres undefined)	14.11%
Cc1cc(-c2ccc(=O)n(CCNC(=O)C3CCCCC3)n2)c(C)o1	127.3%
Cc1noc(CNc2ccccc2C(=O)N2CCCC(O)C2)n1 (centres undefined)	-16.45%
CNc1cc(CNC(=O)c2ccnc(OC)c2)nc(-c2ccncc2)n1	103.5%
CC(C)CN1CC(C(=O)N(C)CCc2cn[nH]c2)CC1=O (centres undefined)	-9.129%
CSc1ccc(C(O)CNS(=O)(=O)C2CC2)cc1 (centres undefined)	2.179%
Cc1cccc(CCC(=O)N2CCOCC2c2c(C)n[nH]c2C)c1 (centres undefined)	9.952%
CCc1cnc(CCNC(=O)N2CCCC(c3ncc[nH]3)C2)s1 (centres undefined)	-8.688%

SMILES	Percent Effect
O=C1NCCCc2[nH]c(-c3nc(C4CCCCC4)no3)nc21	4.619%
COc1cccc(-n2nnc(C(=O)N3CCN(C)CC3C)c2C)c1 (centres undefined)	13.25%
COCc1ccccc1CNc1cc(N2CCCC2CO)ncn1 (centres undefined)	1.416%
Cc1cccc(CN2CCN(C(=O)c3ccc(C)[nH]c3=O)CC2)c1	-0.706%
CCN(CC1CCOC1)C(=O)CSCC(=O)Nc1ccc(C)cc1 (centres undefined)	4.187%
Cc1cccc(C(C)CNC(=O)N2CCOCC3(CCOCC3)C2)c1 (centres undefined)	-15.26%
CN(C)C(=O)c1cccnc1N1CCOC(c2ccc(Cl)cc2)C1 (centres undefined)	7.498%
COC1CCN(Cc2csc(C(C)C)n2)CC1	-2.369%
CCOc1cncc(N2CCCC2c2nnc3n2CCCCC3)n1 (centres undefined)	129.6%
CN1C[C@@H](F)[C@@H](OCc2nc3ccccc3n2C)C1	6.816%
O=C(c1ccccc1N1CCOCC1)N1CCCC(n2cccn2)C1 (centres undefined)	-2.451%
Cc1cc(C)n(CC2CN(Cc3nc(C4CC4)no3)CCO2)n1 (centres undefined)	104.8%
CN(c1cccnc1N1CCCC1)S(=O)(=O)c1cccs1	3.267%
CCc1csc(C2CCCN(C(=O)c3ncccn3)C2)n1 (centres undefined)	104%
CCN1CCN(C(=O)c2c[nH]c(C(C)C)n2)c2ccccc21	16.43%
Cc1csc(C2CCCCN2C(=O)c2cc(C(C)C)[nH]n2)n1 (centres undefined)	109.6%
CC(C)N1CCC(CC(=O)N2CCCCC2CCn2cccn2)CC1 (centres undefined)	17.49%
CN1CCC(Oc2ccc(NC(=O)c3ccccc3Br)cc2)CC1	-1.249%
CC(Sc1nnc(C2CC2)n1CC(N)=O)c1ccc(F)cc1F (centres undefined)	-10.03%
Cc1c(C(=O)NCCCS(C)(=O)=O)cccc1-c1ccccn1	78.39%
Cc1ccccc1C(C)NC(=O)CN1CCN(Cc2ccc(Br)s2)CC1 (centres undefined)	1.299%
CCc1cc(NCCc2cnccn2)n2nc(C)c(C)c2n1	-4.525%
CCn1cnnc1CN(C)C(=O)c1cc(COc2cccc(F)c2)[nH]n1	-21.78%
CS(=O)(=O)N1CCc2ccc(=O)n(CC3CC3)c2CC1	-5%
